# Laboratory results published in the supplement of paper PMC12282887.
# ± gives the standard deviation of the averaged measurements.
# Columns and labels:
# Test in all cases: promoter activity interaction Z-score (Lux/OD deviation from empty-vector control); higher = stronger promoter induction by the compound
# [1] = test system: E. coli BW25113 acrABp lux reporter
# Method in brief: (§1)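 Low-copy luxCDABE promoter reporters were carried by E. coli BW25113, either wild type or lacking one of three genes, grown in 40 µl LB Lennox in 384-well plates at 37°C. Each compound was run at four 1:2 dilutions in biological duplicates, with OD600 and luminescence read every 30 min for 12 h. Integration used 0–8 h for wild type and 1–9 h for deletion strains, and wells under 10% of the median growth value were removed. Luminescence normalised to growth was fitted against a control, and the Z-transformed residual is the score.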
# [2] = test system: E. coli BW25113 micFp lux reporter
# Method in brief: as §1
# [3] = test system: E. coli BW25113 ompFp lux reporter
# Method in brief: as §1
# [4] = test system: E. coli BW25113 robp lux reporter
# Method in brief: as §1
# [5] = 0.034 µg/ml, genetic background: wild type
# [6] = 0.034 µg/ml, genetic background: ΔmarA
# [7] = 0.034 µg/ml, genetic background: Δrob
# [8] = 0.034 µg/ml, genetic background: ΔsoxS
# [9] = 0.067 µg/ml, genetic background: wild type
# [10] = 0.067 µg/ml, genetic background: ΔmarA
# [11] = 0.067 µg/ml, genetic background: Δrob
# [12] = 0.067 µg/ml, genetic background: ΔsoxS
# [13] = 0.13 µg/ml, genetic background: wild type
# [14] = 0.13 µg/ml, genetic background: ΔmarA
# [15] = 0.13 µg/ml, genetic background: Δrob
# [16] = 0.13 µg/ml, genetic background: ΔsoxS
# [17] = 0.27 µg/ml, genetic background: wild type
# [18] = 0.27 µg/ml, genetic background: ΔmarA
# [19] = 0.27 µg/ml, genetic background: Δrob
# [20] = 0.27 µg/ml, genetic background: ΔsoxS
smiles,measurement,setting,value
CCN1CCN(C(=O)N[C@@H](C(=O)N[C@@H]2C(=O)N3[C@@H]2SC(C)(C)[C@@H]3C(=O)O)c2ccccc2)C(=O)C1=O [Piperacillin],promoter activity interaction Z-score,[1]; [5],-0.232 ± 0.0098
same,promoter activity interaction Z-score,[1]; [6],-0.0362 ± 0.011
same,promoter activity interaction Z-score,[1]; [7],0.0917 ± 0.12
same,promoter activity interaction Z-score,[1]; [8],-0.171 ± 0.35
same,promoter activity interaction Z-score,[1]; [9],-0.00951 ± 0.16
same,promoter activity interaction Z-score,[1]; [10],-0.975 ± 0.12
same,promoter activity interaction Z-score,[1]; [11],-0.296 ± 0.13
same,promoter activity interaction Z-score,[1]; [12],0.0579 ± 0.55
same,promoter activity interaction Z-score,[1]; [13],-0.124 ± 0.2
same,promoter activity interaction Z-score,[1]; [14],0.866 ± 1.5
same,promoter activity interaction Z-score,[1]; [15],0.0632 ± 0.21
same,promoter activity interaction Z-score,[1]; [16],-0.295 ± 0.39
same,promoter activity interaction Z-score,[1]; [17],-0.155 ± 0.22
same,promoter activity interaction Z-score,[1]; [18],1.08 ± 0.93
same,promoter activity interaction Z-score,[1]; [19],0.045 ± 0.16
same,promoter activity interaction Z-score,[1]; [20],-0.703 ± 0.75
same,promoter activity interaction Z-score,[2]; [5],0.00552 ± 0.088
same,promoter activity interaction Z-score,[2]; [6],-0.146 ± 0.15
same,promoter activity interaction Z-score,[2]; [7],-0.0761 ± 0.045
same,promoter activity interaction Z-score,[2]; [8],-0.264 ± 0.15
same,promoter activity interaction Z-score,[2]; [9],0.13 ± 0.05
same,promoter activity interaction Z-score,[2]; [10],0.0167 ± 0.14
same,promoter activity interaction Z-score,[2]; [11],-0.0679 ± 0.059
same,promoter activity interaction Z-score,[2]; [12],-0.148 ± 0.27
same,promoter activity interaction Z-score,[2]; [13],-0.112 ± 0.27
same,promoter activity interaction Z-score,[2]; [14],-0.0842 ± 0.077
same,promoter activity interaction Z-score,[2]; [15],-0.0193 ± 0.093
same,promoter activity interaction Z-score,[2]; [16],-0.266 ± 0.18
same,promoter activity interaction Z-score,[2]; [17],-0.272 ± 0.16
same,promoter activity interaction Z-score,[2]; [18],-0.139 ± 0.059
same,promoter activity interaction Z-score,[2]; [19],-0.0211 ± 0.15
same,promoter activity interaction Z-score,[2]; [20],-0.639 ± 0.054
same,promoter activity interaction Z-score,[3]; [5],-0.0853 ± 0.096
same,promoter activity interaction Z-score,[3]; [6],0.15 ± 0.27
same,promoter activity interaction Z-score,[3]; [7],-0.247 ± 0.24
same,promoter activity interaction Z-score,[3]; [8],-0.152 ± 0.042
same,promoter activity interaction Z-score,[3]; [9],0.324 ± 0.3
same,promoter activity interaction Z-score,[3]; [10],-0.184 ± 0.32
same,promoter activity interaction Z-score,[3]; [11],0.0351 ± 0.21
same,promoter activity interaction Z-score,[3]; [12],0.0638 ± 0.27
same,promoter activity interaction Z-score,[3]; [13],0.0298 ± 0.29
same,promoter activity interaction Z-score,[3]; [14],0.086 ± 0.054
same,promoter activity interaction Z-score,[3]; [15],-0.035 ± 0.23
same,promoter activity interaction Z-score,[3]; [16],-0.0829 ± 0.38
same,promoter activity interaction Z-score,[3]; [17],0.489 ± 0.45
same,promoter activity interaction Z-score,[3]; [18],0.879 ± 0.27
same,promoter activity interaction Z-score,[3]; [19],1.38 ± 0.61
same,promoter activity interaction Z-score,[3]; [20],0.0824 ± 1.4
same,promoter activity interaction Z-score,[4]; [5],0.0506 ± 0.23
same,promoter activity interaction Z-score,[4]; [6],-0.0397 ± 0.005
same,promoter activity interaction Z-score,[4]; [7],0.283 ± 0.84
same,promoter activity interaction Z-score,[4]; [8],-0.0239 ± 0.021
same,promoter activity interaction Z-score,[4]; [9],0.564 ± 0.3
same,promoter activity interaction Z-score,[4]; [10],0.263 ± 0.19
same,promoter activity interaction Z-score,[4]; [11],0.443 ± 0.078
same,promoter activity interaction Z-score,[4]; [12],0.154 ± 0.23
same,promoter activity interaction Z-score,[4]; [13],0.0585 ± 0.068
same,promoter activity interaction Z-score,[4]; [14],0.404 ± 0.017
same,promoter activity interaction Z-score,[4]; [15],0.606 ± 0.011
same,promoter activity interaction Z-score,[4]; [16],0.00285 ± 0.0042
